We go through 24 compounds from PubChem BioAssay (Tox21).

Each structure is given as a SMILES string. Values without a mark were called inactive. The source made the active and inactive calls. Unless noted, the call rests on the fitted dose curve; in most records, active means well fitted curve in the direction sought with a large enough effect in the repeat runs; inconclusive means weak or mixed curves; inactive means no such curve, though single readings can be large; an effect the other way counts as inactive or inconclusive.

Assay [1] is described as follows: qHTS assay to identify small molecule antagonists of the thyroid receptor (TR) signaling pathway - cell viability counter screen (AID 743064). Further: nearly all actives have a fitted effect of over 50% in size. Further: potency means the concentration at half of the fitted maximal effect. Particulars: GH3.TRE-Luc viability, CellTiter-Fluor, 24 h; series mostly up to 70.3 µM. In outline:
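Same-well viability check: GH3.TRE-Luc cells stimulated with 1 nM T3 alongside test compound for 23.5 h, followed by CellTiter-Fluor fluorescence.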
(In general: qHTS replaces the single test concentration by a dilution series.)

Assay [2] is described as follows: qHTS assay to identify small molecule antagonists of the thyroid receptor (TR) signaling pathway (AID 743065). Further: nearly all actives have a fitted effect of over 55% in size. Further: potency means the concentration at half of the fitted maximal effect. Particulars: GH3.TRE-Luc, T3-stimulated luciferase inhibition, 23.5 h; series mostly up to 70.3 µM. The method in brief:
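Antagonism measured as loss of luciferase signal in GH3 cells stably carrying a TRE-luciferase reporter, co-treated with compound and T3 (1 nM final) for 23.5 h at 37 C. Viability was read in the same well by CellTiter-Fluor.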

Assay [3] has as its system thyroid hormone receptor (rat, GH3 cells). As to the kind of experiment: qHTS assay to identify small molecule agonists of the thyroid receptor (TR) signaling pathway (AID 743066; calls by dose curve). Particulars: GH3.TRE-Luc cells, TR agonist luciferase, 24 h; series mostly up to 83.9 µM.
A short description of assay [4]: qHTS assay to identify small molecule antagonists of the estrogen receptor alpha (ER-alpha) signaling pathway using the BG1 cell line - cell viability counter screen (AID 743081).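 Further: compound given together with 17beta-estradiol as the ER stimulus; nearly all actives have a fitted effect of over 45% in size.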 Further: potency means the concentration at half of the fitted maximal effect. Particulars: BG1Luc4E2 viability, CellTiter-Fluor, 22 h; series mostly up to 70.3 µM.
Another assay addresses Aromatase (Homo sapiens) (UniProt P11511). The experiment in a line: qHTS assay to identify aromatase inhibitors (AID 743083). Further: nearly all actives have a fitted effect of over 55% in size. Further: potency means the concentration at half of the fitted maximal effect. The note with it: MCF-7 aro ERE, testosterone-driven ERE luciferase, 24 h; series mostly up to 70.3 µM.
The target in assay [5] is Estrogen receptor (Homo sapiens) (UniProt P03372). As to the kind of experiment: qHTS assay to identify small molecule antagonists of the estrogen receptor alpha (ER-alpha) signaling pathway (AID 743069; active means well fitted curve in the direction sought with a large enough effect in the signal ratio in the repeat runs, not every such curve was filed as active; inconclusive means weak or mixed curves, or effect the other way; inactive means no such curve, though single readings can be large or run the other way; the % refers to the signal ratio; further: potency means the concentration at half of the fitted maximal effect). The note with it: HEK293 ER-alpha-UAS-bla, beta-lactamase ratio, antagonist mode; series mostly up to 69.4 µM. In outline: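 ER-alpha-UAS-bla GripTite HEK293 line; 2% charcoal-stripped FBS overnight; plated, 4 hr 37C/5% CO2; cpd in DMSO + 17beta-estradiol, 18 hr 37C; LiveBLAzer B/G FRET substrate 2 hr RT; fluorescence intensity.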

For assay [6] the target is unchanged. The experiment in a line: qHTS assay to identify small molecule agonists of the estrogen receptor alpha (ER-alpha) signaling pathway (AID 743075; calls by dose curve;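 further: HEK293 GripTite cells with ER-alpha and UAS-driven beta-lactamase reporter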; further: potency means the concentration at half of the fitted maximal effect). The note with it: HEK293 ER-alpha-UAS-bla, beta-lactamase FRET ratio, 18 h; series mostly up to 70.1 µM.
The nature of assay [7]: qHTS assay to identify small molecule antagonists of the estrogen receptor alpha (ER-alpha) signaling pathway - cell viability counter screen (AID 743074; calls by dose curve;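 further: HEK293 cells carrying ER-alpha-UAS-bla reporter stimulated with 17beta-estradiol; nearly all actives have a fitted effect of over 45% in size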; further: potency means the concentration at half of the fitted maximal effect). The note with it: ERalpha-bla HEK293 viability, CellTiter-Glo luminescence, 18 h; series mostly up to 69.4 µM.
The target of assay [8] is Estrogen receptor (Homo sapiens) (UniProt P03372). The experiment in a line: qHTS assay to identify small molecule agonists of the estrogen receptor alpha (ER-alpha) signaling pathway using the BG1 cell line (AID 743079). Further: nearly all actives have a fitted effect of over 20% in size. Further: potency means the concentration at half of the fitted maximal effect. The note with it: BG1Luc4E2 cells, ERE-luciferase agonist, 22 h; series mostly up to 70.3 µM.
The nature of assay [9]: qHTS assay to identify small molecule antagonists of the estrogen receptor alpha (ER-alpha) signaling pathway using the BG1 cell line (AID 743080; calls by dose curve;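 further: BG1 cells stimulated with 17beta-estradiol alongside compound; nearly all actives have a fitted effect of over 25% in size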). The note with it: BG1Luc4E2 ERE-luciferase antagonist mode, luminescence; series mostly up to 70.3 µM. In outline:
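Luciferase inhibition measured with ONE-Glo after 30 min at RT in BG1Luc4E2 cells given test compounds and 17beta-estradiol for 21.5 h at 37 C; CellTiter-Fluor viability read in the same wells beforehand.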
On the % scale 0 is the no-effect control and ±100 the full control effect.

Chain of Aromatase (Homo sapiens) (P11511 whole entry, looked up): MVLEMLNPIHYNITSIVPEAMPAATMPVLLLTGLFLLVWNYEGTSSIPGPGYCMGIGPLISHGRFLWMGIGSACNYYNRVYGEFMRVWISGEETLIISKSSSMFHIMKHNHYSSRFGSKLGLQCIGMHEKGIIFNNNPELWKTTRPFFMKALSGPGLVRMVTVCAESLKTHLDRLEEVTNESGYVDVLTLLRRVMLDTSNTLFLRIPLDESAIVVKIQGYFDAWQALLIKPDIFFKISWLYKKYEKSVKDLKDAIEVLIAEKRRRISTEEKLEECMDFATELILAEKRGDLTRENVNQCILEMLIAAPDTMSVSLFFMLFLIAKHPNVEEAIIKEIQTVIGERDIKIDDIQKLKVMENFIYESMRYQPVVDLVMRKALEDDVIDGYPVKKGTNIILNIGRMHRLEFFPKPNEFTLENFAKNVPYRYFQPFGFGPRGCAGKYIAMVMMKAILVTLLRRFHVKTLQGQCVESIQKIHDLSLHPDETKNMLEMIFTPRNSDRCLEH
Chain of Estrogen receptor (Homo sapiens) (P03372 whole entry, looked up): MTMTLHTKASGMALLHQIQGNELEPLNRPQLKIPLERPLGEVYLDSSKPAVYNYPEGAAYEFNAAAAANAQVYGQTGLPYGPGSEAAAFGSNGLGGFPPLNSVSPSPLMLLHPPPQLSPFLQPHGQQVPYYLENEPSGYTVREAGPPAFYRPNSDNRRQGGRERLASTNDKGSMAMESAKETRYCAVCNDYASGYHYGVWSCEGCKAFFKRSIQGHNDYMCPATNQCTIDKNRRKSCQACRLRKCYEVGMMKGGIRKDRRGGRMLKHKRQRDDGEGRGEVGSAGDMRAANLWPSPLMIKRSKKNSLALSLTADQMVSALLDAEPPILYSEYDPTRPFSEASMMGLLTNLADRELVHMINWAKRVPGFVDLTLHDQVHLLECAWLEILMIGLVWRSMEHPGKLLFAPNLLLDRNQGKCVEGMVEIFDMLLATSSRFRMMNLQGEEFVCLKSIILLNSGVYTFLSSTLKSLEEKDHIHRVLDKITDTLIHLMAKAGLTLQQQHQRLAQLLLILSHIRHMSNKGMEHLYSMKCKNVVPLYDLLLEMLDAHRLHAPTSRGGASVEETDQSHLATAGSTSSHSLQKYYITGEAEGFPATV

As to `CC(C)(CO)[N+](=O)[O-]`, the Potency entry (in [1]; in assay [2]; in assay [3]; in assay [4]; with Aromatase (Homo sapiens)) was “inactive” each time.
On to `COc1cc(C(=O)OCCCN2CCCN(CCCOC(=O)c3cc(OC)c(OC)c(OC)c3)CC2)cc(OC)c1OC`, for which the Potency in assay [1] is 8.41 µM (active); in assay [2], 13.3 µM (active); in assay [4], 9.44 µM (active). In addition, the Potency entry (in assay [5]; in assay [6]; with Aromatase (Homo sapiens)) was “inactive” in each case.
Take `COc1ccc(S(=O)(=O)N2C(=O)[C@@](c3ccccc3OC)(N3C[C@H](O)C[C@H]3C(=O)N(C)C)c3cc(Cl)ccc32)c(OC)c1`: the Potency is 34.4 µM (active) in assay [1], 68.6 µM (active) in assay [2], 43.6 µM [inconclusive] (active) in assay [5] and 61.1 µM (active) with Aromatase (Homo sapiens). The Potency result in assay [7] and in [6] was “inactive” throughout.
As to `CC(C)CC(=O)C1C(=O)c2ccccc2C1=O`, the Potency result in assay [1], in assay [7], in [6], in assay [8], in [9] and in [4] was “inactive” throughout. Moreover, the Potency result with Aromatase (Homo sapiens) was “inactive”.
As for `CC1=CC[C@H](C(C)C)C=C1`, the Potency entry in assay [1], in assay [5], in [7], in assay [6], in [8] and in [9] was “inactive” each time. Besides, the Potency result (in [4]; in the assay with Aromatase (Homo sapiens)) was “inactive” in each case.
Turning to `CN(C)CCCN1c2ccccc2Sc2ccccc21`, the Potency in assay [1] was 2.85 µM (active). Moreover, the Potency result (in assay [3]; in assay [7]; in assay [4]; in the assay with Aromatase (Homo sapiens)) was “inactive” each time.
Take `C/C=C/C(=O)CC`: the Potency result (in assay [2]; in [8]; in [9]; in [4]; with Aromatase (Homo sapiens)) was “inactive” each time. The activation in assay [3] was 0.0391% [at 18 µM]; in assay [6] it was -0.96% [at 14.9 µM]. Further, the activity, negative = inhibition in assay [5] was 9.39% [at 15 µM]. The activity, negative = cytotoxicity in [7] was -6.1% [at 15 µM].
`CCCCCCCCCCCCN1CCCCCC1=O`: the Potency entry in [1], in [3] and in assay [4] was “inactive” in each case. Further, in [7], the Potency is 43.6 µM (active).
In the case of `O=C(O)CC(=O)C(=O)O`, the Potency entry (in assay [1]; in [7]; in [4]; in the assay with Aromatase (Homo sapiens)) was “inactive” throughout.
Take `CC(=O)[O][Al]`: the Potency entry (in assay [1]; in [3]; in [7]; in assay [4]; in the assay with Aromatase (Homo sapiens)) was “inactive” in each case.
On to `CNC(=O)CN(CCN(CCN(CC(=O)[O-])CC(=O)NC)CC(=O)[O-])CC(=O)[O-].O.[Gd+3]`, for which the Potency entry in [1], in [3], in assay [5], in assay [7], in assay [6] and in [8] was “inactive” in each case. The Potency entry (in assay [9]; in assay [4]; in the assay with Aromatase (Homo sapiens)) was “inactive” in each case.
For `C#CCN(C)CCCOc1ccc(Cl)cc1Cl`, the Potency result in assay [2], in assay [3], in [5], in assay [7], in assay [6] and in [4] was “inactive” in each case. Besides, the Potency result with Aromatase (Homo sapiens) was “inactive”. Besides, the Potency in assay [8] is 29.8 µM (active).
`CC(=O)[O][Al][O]C(C)=O`: the Potency result (in assay [1]; in assay [3]; in assay [7]; in assay [9]; in assay [4]; in the assay with Aromatase (Homo sapiens)) was “inactive” each time.
`O=C(O)c1ccco1`: the Potency entry in assay [2], in assay [3], in assay [5], in [7], in assay [6] and in [8] was “inactive” in each case. The Potency result (in [9]; in [4]; with Aromatase (Homo sapiens)) was “inactive” each time.
With `C[N+]1(C)CCC(OC(=O)C(O)(c2ccccc2)C2CCCC2)C1` (stereo not given), the Potency result in [1], in assay [5], in assay [6], in [8], in [9] and in assay [4] was “inactive” throughout.
As for `COc1ccc(C(=O)c2ccc(OC)cc2O)c(O)c1`, the Potency result (in assay [2]; in [3]; in assay [5]; in [7]; in assay [4]; in the assay with Aromatase (Homo sapiens)) was “inactive” throughout. Moreover, the Potency in assay [6] was 8.77 µM [fluorescent] (active); in assay [8], 30.9 µM (active).
Turning to `Nc1c(CC(=O)O)cccc1C(=O)c1ccc(Br)cc1`, the Potency entry in [1], in [3], in assay [5], in [7], in assay [6] and in assay [8] was “inactive” in each case. Also, the Potency entry (in assay [9]; in [4]; with Aromatase (Homo sapiens)) was “inactive” in each case.
Regarding `CCN(CC)CCOC(=O)C(Cc1cccc2ccccc12)CC1CCCO1` (stereo not given), the Potency result (in assay [1]; in [7]; in [4]; with Aromatase (Homo sapiens)) was “inactive” each time.
Turning to `CCCCCCCCCCCCCCOS(=O)(=O)O`, the Potency in assay [2] was 48.6 µM (active). The Potency result in [3], in assay [5], in assay [7], in assay [6], in [8] and in assay [9] was “inactive” throughout. Moreover, the Potency result (in [4]; in the assay with Aromatase (Homo sapiens)) was “inactive” in each case.
With `CCCCCCCCCOS(=O)(=O)O`, the Potency result in assay [2], in [3], in assay [5], in assay [7], in assay [6] and in assay [9] was “inactive” each time. For the same compound, the Potency result (in assay [4]; in the assay with Aromatase (Homo sapiens)) was “inactive” throughout. Besides, the Potency in [8] was 34.4 µM (active).
Turning to `COc1ccnc(CS(=O)c2nc3ccc(OC(F)F)cc3[nH]2)c1OC` (stereo not given), the Potency result in [1], in assay [3], in assay [7], in assay [6], in assay [9] and in [4] was “inactive” throughout. Further, in the assay with Aromatase (Homo sapiens), the Potency entry was “inactive”.
For the compound `C[Si](C)(CCCN)O[Si](C)(C)CCCN`, the Potency entry in assay [1], in [5], in assay [7], in [6], in assay [8] and in assay [9] was “inactive” in each case. Also, the Potency entry with Aromatase (Homo sapiens) was “inactive”.
For the compound `C=CC1CC2C=CC1C2` (stereo not given), the Potency result in assay [2], in assay [3], in assay [5], in assay [7], in [6] and in [8] was “inactive” each time. Besides, the Potency entry (in assay [9]; in assay [4]; in the assay with Aromatase (Homo sapiens)) was “inactive” each time.
For the compound `CCCCC(=O)OCC(=O)[C@H]1[C@H](C)C[C@H]2[C@@H]3C[C@H](F)C4=CC(=O)C=C[C@]4(C)[C@@]3(F)[C@@H](O)C[C@@]21C`, the Potency result (in assay [1]; in assay [3]; in assay [6]; in assay [8]; in assay [4]; with Aromatase (Homo sapiens)) was “inactive” each time.
